Measurements from the supplement of paper PMC10720658.
± gives the standard deviation of the averaged measurements.

tested on: AEK1 (Tb927.3.2440); assay: percent reduction in TR-FRET probe signal relative to DMSO control; higher = stronger displacement of ATP-site probe (binding); details: 1 µM; incubation time 1 h

SMILES | percent reduction in TR-FRET probe signal [%]
Cc1ccc(F)c(NC(=O)Nc2ccc(-c3cccc4[nH]nc(N)c34)cc2)c1 [Linifanib (ABT-869)] | 1.08 ± 12
O=C(NCCO)c1cccc(-c2cc(Nc3ccc(OC(F)(F)F)cc3)ncn2)c1 | 13.3 ± 16
CC[C@@H]1C(=O)N(C)c2cnc(Nc3ccc(C(=O)NC4CCN(C)CC4)cc3OC)nc2N1C1CCCC1 | -1.92 ± 12
O=C(NCCCNc1nc(Nc2cccc(NC(=O)N3CCCC3)c2)ncc1I)c1cccs1 | -0.457 ± 1.2
COc1cc2ncnc(Oc3ccc(CC(=O)Nc4cnn(C(C)C)c4)cc3)c2cc1OC | 5.15 ± 13
Cc1c[nH]c(-c2cnc(NCCNc3ccc(C#N)cn3)nc2-c2ccc(Cl)cc2Cl)n1 | 2.8 ± 12
CN(C)CCCn1cc(C2=C(c3c[nH]c4ccccc34)C(=O)NC2=O)c2ccccc21 | 8.74 ± 7.2
C[C@H](Nc1ncnc2nc[nH]c12)c1cc2cccc(Cl)c2c(=O)n1-c1ccccc1 | -9.85 ± 5.9
CS(=O)(=O)c1cccc(CNc2nc(Nc3ccc4c(c3)CCC(=O)N4)ncc2C(F)(F)F)c1 | 39.5 ± 13
CCCCCCCCCCCCCCCCOP(=O)([O-])OCC[N+](C)(C)C [Miltefosine] | 4.96 ± 18
Cc1ccc(NC(=O)c2cccc(N(C)C)c2)cc1NC(=O)c1ccc(O)cc1 | -8.68 ± 4
Cc1ncc(-c2ccnc(Nc3ccc(S(C)(=O)=O)cc3)n2)n1C(C)C | -3.5 ± 1.6
Cc1cc(Nc2nc(N[C@@H](C)c3ncc(F)cn3)ncc2Cl)n[nH]1 | 56.5 ± 16
